Experimental findings from ChEMBL document CHEMBL4513216, “Probing the Open Global Health Chemical Diversity Library for Multistage-Active Starting Points for Next-Generation Antimalarials” (ACS Infect Dis, 2020) are described below.

Screen size: about 65,000 compounds; about 2,100 (3.2%) showed an effect of 50% or more. The median lay at about -52%. The sample holds strong results, similar compounds and a random draw of the others, so the mix is not that of the screen.

The assay deals with Plasmodium falciparum. The assay is described as follows: Screen against P. falciparum Asexual Blood Stage (ABS), at 5uM. To be noted: tested at 5 uM. In kind it is functional, Dd2.
For `O=C(NCc1cc(Br)cs1)Nc1cn[nH]c1`, the INHIBITION is -116%.
With `COC(=O)c1ccc(S(=O)(=O)NCc2cccnc2N(C)C)cc1`, the INHIBITION is on record as -8.55%.
The same measure for `Oc1cc(CCC2CCCCN2)cc(-c2ccncc2)c1` (stereo not given): 67.5%; for `O=C(CCn1cccn1)NCC(c1cccs1)N1CCOCC1` (stereo not given): -64.1%; for `CN(C)c1ccc(NC(=O)NCC2CCOC2)cn1` (stereo not given): 33.3%.
As for `CC(O)CN(C(=O)NC1CC1)C(C)C` (stereo not given), the figure is -10.2%.
The same measure for `Cc1ccccc1OCC1CCCN(C(=O)CN(C)C2CCNCC2)C1` (stereo not given): 57.5%; for `CN1C(=O)CC(c2ccccc2)C12CCN(CC1CCOCC1)CC2` (stereo not given): 36.1%.
As for `CCC[C@H]1CN(S(=O)(=O)N(C)Cc2ccccc2)C[C@@H]1N`, the INHIBITION was 68.1%.
As for `O=C(NCCNc1cccnc1)C(c1cccnc1)N1CCCC1` (stereo not given), the figure is -11.7%; as for `COCc1nc(CNC(=O)C(C)n2ccnc2C(C)C)no1` (stereo not given), -14.3%.
As for `CCC(CO)NCc1ccc(-c2ccccc2F)o1` (stereo not given), the figure is -35.5%; as for `Cc1ccc(CN2Cc3c(C(=O)N(C)C)nn(C)c3C2)s1`, -70.8%; as for `c1ncn(CC2CCCCN2Cc2cn3ccsc3n2)n1` (stereo not given), 61.4%.
The same measure for `Cc1cc(O)c(OCC(=O)Nc2nc3c(s2)CCCCC3)cn1`: -94.4%; for `O=C(CCN1CCCO1)N1CC[C@@H](c2ccc3ccccc3c2)[C@H](O)C1`: 15.7%; for `c1cc(CN2CCCC2)ccc1CNc1cncc2nnnn12`: -31.2%.
As for `COc1ccc(N2CCN(CC(O)c3cc(C)ccc3C)CC2)cc1` (stereo not given), the INHIBITION is listed as 31.4%.
In the case of `O=S1(=O)CCC(CNS(=O)(=O)N2CCc3ccccc3C2)C1` (stereo not given), the INHIBITION is listed as -114%.
The same measure for `CC(C)Cc1noc(CN(C)c2ncccn2)n1`: -64.8%; for `Cc1noc([C@@H]2CC[C@@H]3[C@@H](CCN3c3nnc(C)s3)O2)n1`: -97.1%; for `CCc1cc(C(=O)N2Cc3ccccc3OC3(CCOCC3)C2)on1`: -33.7%.
As for `Cc1nc(C)n(CC2CCCCN2Cc2ncc(C(C)(C)C)o2)n1` (stereo not given), the INHIBITION is on record as -43.5%.
As for `N[C@@H]1c2ccccc2C2(CCN(c3cccc(C(F)(F)F)n3)CC2)[C@H]1O`, the INHIBITION amounted to -35.9%.
The same measure for `COc1ccccc1N1CCC(CNCc2cccc(OC)c2OC)C1` (stereo not given): 57%; for `N[C@@H]1CCN(Cc2ccccc2CS(=O)(=O)c2ccccc2)C[C@H]1O`: -23.3%.
The same measure for `COc1ccc(F)cc1-c1ccccc1CC1(C(=O)O)CCOCC1`: -130%; for `CCS(=O)(=O)N1CCC2(CCCN(Cc3ccc(F)c(F)c3)C2=O)C1` (stereo not given): -68%; for `Cc1cccc(CN2CCCC3(CCC(=O)N3CCN(C)C)CC2)n1` (stereo not given): 45.5%.
The same measure for `CCC(C)c1noc(C2CCN(C(=O)c3ccccn3)CC2)n1` (stereo not given): -122%; for `O=C(NCCc1ccccn1)[C@@H]1CC[C@@H]2[C@@H](CCN2Cc2ccoc2)O1`: -60.9%; for `CCn1cc(CN2CCC(c3[nH]ncc3S(C)(=O)=O)C2)cn1` (stereo not given): -44%.
Turning to `CCNc1cc2c(nn1)CCN(C(=O)c1ccnc(-n3ccnc3)c1)C2`, the INHIBITION is recorded as 43.9%.
As for `Cc1nn(C)c(C)c1CN(C)CC1(O)CCCN(C)C1` (stereo not given), the INHIBITION is listed as -56.8%.
As for `N#CCCn1nc(C(F)(F)F)c2c1CCC2`, the figure is -74.2%; as for `O=C(c1ccc(S(=O)(=O)NCCc2ccncc2)cc1)N1CCCC1`, -36.5%.
The same measure for `c1cnc(N2CCC(OCCN3CCCCC3)C2)nc1` (stereo not given): -58%.
As for `OC1CCN(Cc2c(C3CCCNC3)[nH]c3ncccc23)CC1` (stereo not given), the figure is -65.3%; as for `CN(C)CCN1CCO[C@H]2CCN(C(=O)c3cccs3)CC[C@@H]21`, -47.1%; as for `CN1CC2(CCN(CC3CC3)CC2)COc2ccccc2S1(=O)=O`, 52.5%.
Turning to `O=C(C1CCOCC1)N1CCO[C@H]2[C@H](Oc3ccccn3)CC[C@@H]21`, the INHIBITION is recorded as -53.1%.
Regarding `COc1cc(C(C)NCc2scnc2C)ccc1SC(F)F` (stereo not given), the INHIBITION was 19.3%.
The same measure for `CCN1CCN(c2ccc(F)cc2C(C)NCc2nc(C)no2)CC1` (stereo not given): 7.98%; for `COCc1ccccc1CNCc1c(C(C)C)nn(C)c1N(C)C`: 59.4%; for `c1cncc(OC2CCN(CCn3cc4ccccc4n3)CC2)c1`: -47.4%.
With `O=C(NCCN1CCC(c2cccs2)CC1)Nc1cccs1`, the INHIBITION was 64.2%.
As for `CO[C@H]1CN(C(=O)c2ccc3oc(C)cc3c2)C[C@@]12CCCO2`, the figure is -39.5%; as for `Cc1nnc(Nc2cccc(C3CCN(Cc4ncc[nH]4)CC3)n2)s1`, 31.6%; as for `c1cc(CN2Cc3nccn3CC(Cn3cncn3)C2)ccn1` (stereo not given), -4.38%.
In the case of `Cc1nc(CN2CCCC(c3cc(C(F)(F)F)[nH]n3)C2)cs1` (stereo not given), the INHIBITION is -50.2%.
As for `CCC(=O)N(C)C1CCN(Cc2ncc(C)c(OC)c2C)CC1`, the figure is -102%; as for `Cc1ccc(CNCC2CCN(CC(O)c3ccccc3)CC2)o1` (stereo not given), 62.5%; as for `Cc1ccc(CN2CCCC3(CCN(Cc4ccoc4)CC3)C2)cc1`, 79.8%.
For `CNC(=O)CN1CCCC(Cc2ccccc2OC)C1` (stereo not given), the INHIBITION is on record as 61.9%.
As for `c1cc(N2CCC3(COCc4cnc(NCC5CC5)nc43)C2)ncn1` (stereo not given), the figure is -14.7%; as for `CC(C)N(C)Cc1cnc2n1CCN(Cc1cccc(C#N)c1)C2`, 10.6%; as for `CNC(=O)COC1COC2(CCN(Cc3ccncc3F)CC2)C1` (stereo not given), -146%.
As to `Cn1ccnc1CN1CCC2(COCCN(S(=O)(=O)C3CC3)C2)C1` (stereo not given), the INHIBITION is -106%.
The same measure for `NCCn1nc(C2CCN(Cc3ccc(Cl)c(Cl)c3)C2)c2nccnc21` (stereo not given): 63.5%.
Turning to `CCOc1ccc(C(=O)Nc2c(C)nc3ccc(Cl)cn3c2=O)cc1`, the INHIBITION is on record as -87.3%.
With `CN1C(=O)CC(c2cnn(C)c2)C12CCN(C(=O)c1cscn1)CC2` (stereo not given), the INHIBITION was -21.4%.
As for `CC(C)[C@H]1CN(C2Cc3ccccc3C2)C[C@@H]1NS(C)(=O)=O`, the INHIBITION is reported as 34.6%.
The same measure for `Cc1nc(CN2CCCCC2CCc2ccc(O)cc2)no1` (stereo not given): -168%; for `O=c1occ(CN2CCSCC2)c(O)c1CN1CCCC1`: -7.27%.
As for `Cc1nnc2n1CCN(C(C(=O)NC1CC1)c1ccc(F)cc1)C2` (stereo not given), the INHIBITION was -127%.
For `CN(C)CC1CSCCCN1S(=O)(=O)Cc1ccc(C(F)(F)F)cc1` (stereo not given), the INHIBITION is 10.1%.
As for `Cc1n[nH]c(C)c1-c1cc(-c2ccc[nH]2)nc(N)c1C#N`, the figure is -185%; as for `CN(C)CCN(CC1CCCO1)S(=O)(=O)NCc1ccccc1` (stereo not given), 62%; as for `Cc1noc(C)c1CN1CCC2(CCN(Cc3cccc(F)c3)CC2)C1`, 67.9%.
The same measure for `COc1c(CNC2CCc3cc(Cl)ccc32)c(C)nn1C` (stereo not given): 21.4%; for `CN(C)C(=O)c1cn2cc(-c3ccccc3Cl)n(CC3CC3)c(=O)c2n1`: 37.8%.
`CC(=O)N1CCN(C[C@H]2CC[C@@H](Cc3ccc4ncccc4c3)O2)CC1`: the INHIBITION is -16.4%.
As for `CC(C)N1[C@H](CN2CCCC2)C[C@@H]2CN(Cc3cnn(C)c3)CC[C@@H]21`, the figure is -20.1%.
The same measure for `CSc1ccc(CN(C)C(=O)c2cc3c([nH]c2=O)CCCC3=O)cc1`: -31.6%; for `CN(C)S(=O)(=O)N1CC[C@]2(O)CCN(Cc3cccc(C#N)c3)C[C@@H]2C1`: -58.1%.
On to `O=C(c1cn[nH]c1)N1CCC2(CCCN(Cc3ccc(F)c(F)c3)C2)C1` (stereo not given), for which the INHIBITION is given as -25.8%.
On to `CN(C)CC1CN(Cc2nc(-c3cccnc3)no2)CCO1` (stereo not given), for which the INHIBITION is -51.1%.
As for `Cc1cc(C(=O)N2CCO[C@H]3[C@H](Oc4ccccn4)CC[C@@H]32)c(C)[nH]1`, the figure is 51.5%; as for `COc1ccc(CNCCc2ccn(-c3ccccc3)n2)cc1O`, 67.1%.
As for `COc1cc(CNCCc2cnn(C)c2)cc2c1OCO2`, the figure is -26.5%; as for `CN(C)C(=O)C1(Oc2ccc(Cl)cc2)CCNCC1`, 49.2%.
`Cc1cccc(C(=O)N2CCC3(CC2)CC(c2cnn(C)c2)CO3)c1` (stereo not given): the INHIBITION is reported as -85.1%.
Take `OC(CNc1nc(C2CCCC2)nc2c1CCNCC2)C(F)(F)F` (stereo not given): the INHIBITION came to 64.6%.
The same measure for `Cc1noc(-c2ccnc(Oc3ccccc3CN3CCCCC3)c2)n1`: -36.8%.
Turning to `COc1ccc(COCC(O)CNC(=O)c2ccncc2)cc1` (stereo not given), the INHIBITION was -119%.
`CC(C)(CNC(=O)CCCOc1cccc(F)c1)C(N)=O`: the INHIBITION was 44.9%.
As for `Cc1noc(C)c1C(=O)N1CCC(Nc2cccnn2)CC1`, the figure is -19.3%.
The same measure for `Cc1cnc(NCc2csc(C(C)C)n2)nc1-c1cnn(C)c1`: -52.9%.
As for `Cc1ccc(CNC2CCN(CCc3ccncc3)CC2)s1`, the figure is -1.43%; as for `CN1[C@@H](C(=O)NCC2CC2)C[C@@H]2CN(Cc3ccoc3)C[C@@H]21`, 30.4%.
For `CC(C)c1nccn1-c1cccc(C2CCCN(S(=O)(=O)N(C)C)C2)n1` (stereo not given), the INHIBITION is given as -73.6%.
As for `CCc1nc(CC(=O)N2CCn3c(nnc3C(C)C)C2)cs1`, the figure is -56.3%; as for `CNS(=O)(=O)c1cccc(C(C)NCc2ccc(C)o2)c1` (stereo not given), 23.3%; as for `CCc1c(C)nc2ccccc2c1N1CCC(C(=O)NC)CC1`, 52.7%.
The same measure for `CCN1CCN(C(=O)c2cc(NC(=O)c3ccccc3)n(C)n2)CC1`: -98%; for `Cc1n[nH]cc1CNC1CCN(c2ccccc2)CC1`: -20.1%; for `CCn1nc(C)c2nc(C(C)C)nc(NCCc3ccc(O)cc3)c21`: -3.69%.
Turning to `Cc1noc(C)c1CN1CC[C@H](OCC2CC2)[C@@H](Cc2ccccc2)C1`, the INHIBITION was 62.1%.
`Cn1ccnc1NC[C@@H]1CCC[C@@H]2CN(CC3CC3)C[C@@H]21`: the INHIBITION is recorded as -46.7%.
`COCCN1CCCCC12CC(=O)N(c1cccc(C#N)c1)C2` (stereo not given): the INHIBITION is reported as -132%.
Turning to `CCOCC1CN(C(=O)C2=CCCC2)Cc2cnn(C)c21` (stereo not given), the INHIBITION is reported as -16.8%.
The same measure for `CSCC(=O)NC1CCN(C(C)c2ccccc2)CC1` (stereo not given): -27.6%; for `CCn1cc2c(n1)CN(Cc1ccc(F)cc1)CC2COCC1CC1` (stereo not given): -38.3%.
The same measure for `CC(=O)N(Cc1noc(C)n1)C1CCN(CCOc2ccccc2)C1` (stereo not given): -79.1%.
For `Cc1nc(COC[C@@H]2CCC[C@@]23CNCCO3)cs1`, the INHIBITION was 47.5%.
